Pf apPOL block – Pf-apPOL inhibitors, biochemical, fluorescence; Plasmodium falciparum apicoplast DNA polymerase (apPOL); Recombinant Pf-apPOL, molecular beacon fluorescence, 1.5 h; inhibition, % at 10 µM; 0.25% of 210,000 active
mHTT-CaM PPI inh – mutant huntingtin-calmodulin interaction inhibitors – biochemical, AlphaScreen, primary screen. AlphaScreen His-mHTT/GST-CaM binding, luminescence. inhibition, % at 15 µM. 3.6% of 190,000 active. AID 1671202, 2021
Target sequence (P42858 whole entry, looked up, change not shown): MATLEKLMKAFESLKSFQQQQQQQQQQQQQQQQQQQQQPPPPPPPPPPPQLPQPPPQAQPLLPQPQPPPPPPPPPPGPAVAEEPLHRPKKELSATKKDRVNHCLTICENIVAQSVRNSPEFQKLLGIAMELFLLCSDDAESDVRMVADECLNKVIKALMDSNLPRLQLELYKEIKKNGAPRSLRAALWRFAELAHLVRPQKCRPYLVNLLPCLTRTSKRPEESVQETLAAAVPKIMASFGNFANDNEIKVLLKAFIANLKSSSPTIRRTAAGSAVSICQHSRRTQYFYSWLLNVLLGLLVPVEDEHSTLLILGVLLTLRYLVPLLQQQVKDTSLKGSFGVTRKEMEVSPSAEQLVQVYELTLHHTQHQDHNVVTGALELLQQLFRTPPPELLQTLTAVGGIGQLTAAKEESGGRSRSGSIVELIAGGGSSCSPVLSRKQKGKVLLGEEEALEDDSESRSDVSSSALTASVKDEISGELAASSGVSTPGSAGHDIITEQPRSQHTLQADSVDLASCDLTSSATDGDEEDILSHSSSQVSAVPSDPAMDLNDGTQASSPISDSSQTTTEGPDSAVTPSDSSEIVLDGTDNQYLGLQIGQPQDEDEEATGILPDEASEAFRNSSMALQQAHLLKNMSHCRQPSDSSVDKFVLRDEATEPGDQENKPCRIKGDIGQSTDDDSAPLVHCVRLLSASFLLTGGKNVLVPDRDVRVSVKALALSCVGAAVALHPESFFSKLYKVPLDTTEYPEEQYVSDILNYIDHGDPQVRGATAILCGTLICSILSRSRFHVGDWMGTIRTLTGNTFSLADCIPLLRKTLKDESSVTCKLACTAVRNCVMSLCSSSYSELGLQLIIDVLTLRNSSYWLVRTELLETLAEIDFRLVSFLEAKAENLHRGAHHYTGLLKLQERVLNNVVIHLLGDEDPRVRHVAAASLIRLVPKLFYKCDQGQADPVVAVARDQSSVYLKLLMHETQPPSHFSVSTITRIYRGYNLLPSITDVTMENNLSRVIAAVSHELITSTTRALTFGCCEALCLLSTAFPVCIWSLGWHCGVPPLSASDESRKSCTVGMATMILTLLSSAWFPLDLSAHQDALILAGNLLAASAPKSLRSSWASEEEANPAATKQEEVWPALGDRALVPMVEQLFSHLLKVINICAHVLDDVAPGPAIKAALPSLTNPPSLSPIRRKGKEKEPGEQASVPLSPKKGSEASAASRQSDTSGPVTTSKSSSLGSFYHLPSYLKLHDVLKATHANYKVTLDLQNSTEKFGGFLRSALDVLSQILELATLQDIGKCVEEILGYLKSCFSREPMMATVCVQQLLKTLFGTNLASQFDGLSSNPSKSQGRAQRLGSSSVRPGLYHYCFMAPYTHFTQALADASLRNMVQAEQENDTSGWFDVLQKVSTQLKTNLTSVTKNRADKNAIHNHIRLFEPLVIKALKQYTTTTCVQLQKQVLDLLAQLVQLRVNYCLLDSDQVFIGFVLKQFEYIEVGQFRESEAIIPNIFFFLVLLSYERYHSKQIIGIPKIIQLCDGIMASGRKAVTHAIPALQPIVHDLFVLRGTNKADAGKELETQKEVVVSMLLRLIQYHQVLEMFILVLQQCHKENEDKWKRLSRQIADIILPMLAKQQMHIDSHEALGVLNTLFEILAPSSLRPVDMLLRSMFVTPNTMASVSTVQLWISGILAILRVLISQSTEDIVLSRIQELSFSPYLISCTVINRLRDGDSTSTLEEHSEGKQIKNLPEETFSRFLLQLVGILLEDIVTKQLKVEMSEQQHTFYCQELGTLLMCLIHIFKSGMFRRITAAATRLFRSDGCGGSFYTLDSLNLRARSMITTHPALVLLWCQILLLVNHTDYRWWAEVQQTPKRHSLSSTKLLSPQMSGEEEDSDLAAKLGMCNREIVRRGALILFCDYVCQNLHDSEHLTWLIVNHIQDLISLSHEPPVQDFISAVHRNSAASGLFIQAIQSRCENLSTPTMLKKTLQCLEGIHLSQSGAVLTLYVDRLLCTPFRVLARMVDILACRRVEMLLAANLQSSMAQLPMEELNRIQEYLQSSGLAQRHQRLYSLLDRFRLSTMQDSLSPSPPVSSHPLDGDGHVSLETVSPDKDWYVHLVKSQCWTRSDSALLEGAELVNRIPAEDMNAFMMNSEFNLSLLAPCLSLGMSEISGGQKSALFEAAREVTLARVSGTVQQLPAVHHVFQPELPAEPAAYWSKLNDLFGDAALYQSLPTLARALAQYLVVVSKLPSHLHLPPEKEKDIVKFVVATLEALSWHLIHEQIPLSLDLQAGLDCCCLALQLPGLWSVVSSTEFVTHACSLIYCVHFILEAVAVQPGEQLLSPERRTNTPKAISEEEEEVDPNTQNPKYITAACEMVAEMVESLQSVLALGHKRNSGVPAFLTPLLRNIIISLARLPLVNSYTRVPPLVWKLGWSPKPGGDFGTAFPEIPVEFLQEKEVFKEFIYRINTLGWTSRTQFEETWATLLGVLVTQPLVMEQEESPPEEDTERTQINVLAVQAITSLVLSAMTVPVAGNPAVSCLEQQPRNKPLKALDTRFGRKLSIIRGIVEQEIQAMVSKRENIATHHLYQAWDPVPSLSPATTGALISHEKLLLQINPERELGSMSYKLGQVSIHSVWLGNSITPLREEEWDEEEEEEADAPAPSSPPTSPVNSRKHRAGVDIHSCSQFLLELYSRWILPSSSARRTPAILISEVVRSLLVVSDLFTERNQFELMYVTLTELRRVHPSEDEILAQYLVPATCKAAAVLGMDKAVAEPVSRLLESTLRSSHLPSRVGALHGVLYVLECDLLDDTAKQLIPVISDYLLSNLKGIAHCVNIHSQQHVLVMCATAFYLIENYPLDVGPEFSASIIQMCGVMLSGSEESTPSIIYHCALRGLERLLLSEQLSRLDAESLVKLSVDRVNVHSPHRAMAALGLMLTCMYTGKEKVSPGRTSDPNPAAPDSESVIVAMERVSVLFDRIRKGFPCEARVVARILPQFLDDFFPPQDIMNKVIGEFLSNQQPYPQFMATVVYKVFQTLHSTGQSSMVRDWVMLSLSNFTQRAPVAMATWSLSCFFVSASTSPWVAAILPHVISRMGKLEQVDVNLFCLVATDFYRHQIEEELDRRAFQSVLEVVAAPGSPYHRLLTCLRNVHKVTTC
Of the large screens only hits and unclear results are named; the others gave an inactive call. Only some compounds are listed: those with a hit (about 3.6% of all), similar ones and a draw of the others. No stated cut-off is given here; in the data, active means inhibition above about 50%; inactive means the rest.

COc1cc(/C=C2\SC(=Nc3ccccc3)NC2=O)cc(OC)c1O	mHTT-CaM PPI inh 74
C=CCN1C(=O)NC(=O)/C(=C/c2ccc(-c3ccc([N+](=O)[O-])cc3C)o2)C1=O	none
Cc1ccc(-n2nc3c(c2NC(=O)c2ccc(F)cc2)CSC3)c(C)c1	Pf apPOL block 57
C#CCN1C(=O)S/C(=C\c2cn(CC(=O)N3CCOCC3)c3ccccc23)C1=O	mHTT-CaM PPI inh 75
O=C(CN(Cc1ccccc1)S(=O)(=O)c1ccccc1)N1CCN(c2ccccc2F)CC1	none
O=C(c1ccc(F)cc1)N1CCN(c2ccccc2)CC1	none
O=C(c1ccccc1)N1CCCC(c2ccnc(Nc3cccc(F)c3)n2)C1 (stereo not given)	mHTT-CaM PPI inh 72
O=C(c1ccc2nc[nH]c2c1)N1CCN(CCn2cccn2)CC1	none
O=C(Nc1nc2ccccc2[nH]1)c1ccc(-n2ccnc2)nn1	mHTT-CaM PPI inh 94.1
Cc1cccc(C(=O)N2CCC(COc3ccc(C(=O)N4CCCCC4)cc3)CC2)c1	none
O=[N+]([O-])c1ccc(Oc2cc(C(F)(F)F)ccc2Cl)cc1O	none
COC(=O)c1ccccc1NC(=O)C12CC3CC(CC(C3)C1)C2	none
CC(=O)n1c2c(c3ccccc31)OC(N)=C(C#N)C2c1ccc(C(C)C)cc1 (stereo not given)	mHTT-CaM PPI inh 50
O=C(CSc1nc2ccccc2c(=O)n1C1CC1)Nc1cc(C(F)(F)F)ccc1Cl	none
CCCCCCN1C[C@H](O)[C@@H](n2cc(-c3ccc(F)cc3)nn2)C[C@@H]1c1ccccc1	none
Cc1cc(COC(=O)C2N3C(=O)[C@@H](NC(=O)COc4ccccc4)[C@H]3SC2(C)C)on1 (stereo not given in full)	none
O=C(Nc1ccc(F)cc1)c1cnc(-c2ccccc2)nc1-c1ccncc1	none
Cc1ccc(-c2cncc(C(=O)Nc3ccc4c(c3)OCCO4)c2)cc1	mHTT-CaM PPI inh 54
O=C(Nc1ncccc1Cl)c1cccc(F)c1	none
CC(C)Sc1cccc(-c2nnc(NC(=O)c3cc(-c4ccco4)on3)o2)c1	none
O=c1[nH]c(-c2ccc(F)cc2)cn1-c1ccc(Br)cc1	none
O=C(NCC#CCN1CCCC1)C1(c2ccccc2)CCOCC1	none
O=C1C(=Cc2ccccc2F)Oc2cc(O)ccc21	none
O=C(Nc1nnc(-c2ccsc2)o1)C1(c2ccccc2)CCOCC1	mHTT-CaM PPI inh 99.7
COc1ccc(CNC2CCCC2)cc1Br	none
CCOc1cccc(C(Nc2ccccn2)c2ccc3ccc(C)nc3c2O)c1 (stereo not given)	mHTT-CaM PPI inh 59
O=C1CSC(c2cn(-c3ccccc3)nc2-c2ccc(Cl)cc2)N1Cc1ccco1 (stereo not given)	mHTT-CaM PPI inh 90
Cc1ccccc1NC(=O)N1CC2CC(NC(=O)c3cccs3)C1C2 (stereo not given)	none
CCn1nc(CNC(=O)c2ccc3c(c2)OCO3)c2ccccc21	none
O=C(NCc1ccco1)c1cc(-c2ccc(Br)s2)nc2ccccc12	none
CC(=O)COc1ccc2c(c1)OC(=Cc1ccccc1Cl)C2=O	none
Cc1cc(C)c([N+](=O)[O-])c(C)c1C1C(C#N)=C(N)SC(N)=C1C#N	mHTT-CaM PPI inh 65
CC1c2cccn2CCN1C(=O)Nc1ccc(F)cc1F (stereo not given)	none
O=C(NCc1ccc(F)cc1)c1cc2c(s1)CCN(C(=O)c1ccccc1)C2	none
COc1ccc(C(=O)NC2CCCCC2NC(=O)c2ccc(OC)cc2)cc1 (stereo not given)	none
CCCNc1cc(N2CCC(CCC(=O)Nc3ccc4c(c3)OCCO4)CC2)ncn1	none
COc1ccc2cnn(-c3nc4ccccc4s3)c(=O)c2c1OC	none
O=C(CC1Nc2ccccc2NC1=O)Nc1ccc(Br)cc1 (stereo not given)	none
NS(=O)(=O)c1ccc(S(=O)(=O)N2CCCCC2)cc1	none
CC(C)C1C(=O)N(Cc2cn(CCC3OCCO3)nn2)CCS(=O)(=O)N1Cc1ccc(-c2ccc(F)cc2)cc1 (stereo not given)	mHTT-CaM PPI inh 53.3
CCCC12CN3CC(C)(CN(C1)C31CCCC1)C2=O	none
O=C1/C(=C/c2ccc(F)cc2)CC/C1=C\c1ccc(F)cc1	none
COc1ccc2[nH]cc(CN3CCC(C(=O)NC(C)c4ccc(F)cc4)CC3)c2c1 (stereo not given)	mHTT-CaM PPI inh 68
Cc1cc(C)cc(C(=O)NCc2[nH]nc3ccccc23)c1	none
CCC(=O)NC(c1ccccc1OC)c1ccc2cccnc2c1O (stereo not given)	mHTT-CaM PPI inh 100
Cn1ccnc1SCc1cc(=O)c(OC(=O)C2(c3ccc(Cl)cc3)CCCC2)co1	mHTT-CaM PPI inh 88
Cc1ccc(N=C2SC(C(=O)Nc3cccc(Cl)c3)CC(=O)N2C)cc1C (stereo not given)	none
CCOc1ccc(NC2=CC(=NS(=O)(=O)c3ccc(OCC)cc3)c3ccccc3C2=O)cc1	mHTT-CaM PPI inh 75
CCc1c(C)c(C#N)c2nc3ccccc3n2c1NCCC(C)C	none
CCCN1C(=O)Cc2ccccc2C1C(=O)NCc1ccc2c(c1)OCO2 (stereo not given)	none
COc1ccc(OC)c(/C=C2\N=C(c3ccc(Cl)c([N+](=O)[O-])c3)OC2=O)c1	mHTT-CaM PPI inh 68
CC(C)C(=O)Nc1ccc(C2(C(=O)N3CCCC3)CCCCC2)cc1	none
CCOc1ccccc1NC(=O)c1cc(C(C)(C)C)oc1C	none
COc1ccc(C2c3sc(=O)[nH]c3SCC2C#N)cc1 (stereo not given)	none
Cc1ccc(CNC(=O)C2CCN(c3nc4ccccc4o3)CC2)cc1	none
COc1cc(C2C3=C(CCCC3=O)NC3=C2C(=O)c2ccccc23)ccc1O (stereo not given)	none
CC1(C)Nc2sc3c(c2-c2nnnn21)CCCC3	mHTT-CaM PPI inh 56 (no result: Pf apPOL block)
O=C1CC(NCCCN2CCOCC2)C(=O)N1c1ccc(N=Nc2ccccc2)cc1 (stereo not given)	none
Oc1ccc(Nc2nc(-c3ccc(Cl)c(Cl)c3)cs2)cc1	mHTT-CaM PPI inh 98
COc1ccc(C2C(C(=O)c3ccco3)=C(O)C(=O)N2c2nnc(C)s2)cc1OC (stereo not given)	none
Cc1ncsc1CN1CCC(c2nc(-c3ccccc3)no2)C1 (stereo not given)	none
COc1ccc(-c2cc(-c3ccccc3)nc(NN)n2)cc1OC	mHTT-CaM PPI inh 63
CN1CCC2(CC1)N=C(c1ccccc1O)CC(c1ccccc1O)N2 (stereo not given)	none
Cn1c(=O)[nH]c(=O)c2c1nc(SCC(O)CO)n2CC(N)=O (stereo not given)	Pf apPOL block 65
CC(C)c1ccc(C(=O)N2CCCC2COc2ccc(C(=O)N3CCOCC3)cc2)cc1 (stereo not given)	Pf apPOL block 52
C=C(C)Cn1c(C(=O)N2CCN(C(=O)OCC)CC2)cc2ccsc21	none
O=[N+]([O-])c1cccc(C=Nc2ccc(I)cc2)c1O	none
COC(=O)CNC(=O)NCC12CC3CC(CC(C3)C1)C2	none
Cn1nc(C(=O)NCc2ccc(Cl)cc2)c2c1CCN(C(=O)c1ccc(F)cc1)C2	none
Cc1nnc(NC(=O)c2ccc(S(=O)(=O)N(CC(C)C)CC(C)C)cc2)o1	mHTT-CaM PPI inh 51
COCC(C)(O)CNC(=O)C(=O)Nc1cccnc1 (stereo not given)	none
Nc1nc(-c2ccccc2)cc(=S)s1	mHTT-CaM PPI inh 51 (no result: Pf apPOL block)
Oc1c(C=Nc2ccc(Br)cc2)[nH]c2ccc(Br)c(Cl)c12	mHTT-CaM PPI inh 58.0
O=C(Oc1ccc2c(c1)OC(=Cc1ccco1)C2=O)c1cccs1	mHTT-CaM PPI inh 58.2
Cn1c(/C=C/c2ccc([N+](=O)[O-])cc2)nc2ccccc2c1=O	none
N#CC1=C(N)NC(SCC(=O)Nc2ccc(Br)cc2)=C(C#N)C12CCCCC2	mHTT-CaM PPI inh 83

Bioassay records from PubChem BioAssay.
